From PubChem BioAssay
PAFAH2 FP inh: PAFAH2 (human) inhibition; hit rate 0.99% among 340,000; recombinant PAFAH2, FP-rhodamine activity probe, fluorescence polarization; Q99487; inhibition, % at 3.39 µM;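 active = inhibition above the mean over all tested compounds plus 3 SD, cut at about 30% in these data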;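 note: inhibitors block probe labeling of enzyme so polarization drops; 0% = enzyme with DMSO and 100% = wells lacking PAFAH2 protein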
TCR CD3 inh: inhibitors of human TCR-CD3 interaction | TAMRA-labeled TCR probe fluorescence, biochemical | inhibition, % at 9.4 µM | hit rate 0.37% among 360,000 | AID 651800;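 note: recombinant mutant TCR 2C K166C tagged with TAMRA read by polarization; 0% = receptor in buffer alone and 100% = receptor with positive control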
PAFAH1B2 FP inh: inhibitors of human PAFAH1B2 | recombinant PAFAH1B2, FP-rhodamine activity probe, fluorescence polarization | inhibition, % at 3.39 µM | hit rate 1.2% among 340,000 | P68402;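 active = inhibition above the mean of all tested compounds plus 3 SD, cut at about 24% in these data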;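 note: 0% = enzyme with DMSO and 100% = wells lacking PAFAH1B2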
Target sequence (P68402 whole entry, looked up): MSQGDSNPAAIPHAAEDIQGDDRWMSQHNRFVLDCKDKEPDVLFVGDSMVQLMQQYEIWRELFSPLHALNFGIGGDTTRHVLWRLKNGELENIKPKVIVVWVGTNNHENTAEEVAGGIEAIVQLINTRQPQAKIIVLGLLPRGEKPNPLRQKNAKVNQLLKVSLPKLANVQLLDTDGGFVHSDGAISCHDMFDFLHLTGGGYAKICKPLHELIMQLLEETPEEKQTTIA
PAFAH1B3 inh: blocks human PAF acetylhydrolase 1B catalytic subunit 3; Q15102; recombinant PAFAH1B3, FP-rhodamine probe, fluorescence polarization; inhibition, % at 3.39 µM; hit rate 0.28% among 340,000;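 active = inhibition above the screen-wide average of all tested compounds plus 3 SD, cut at about 25% in these data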;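 note: 0% = enzyme with DMSO only and 100% = wells lacking PAFAH1B3 protein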
Target sequence (Q15102 whole entry, looked up): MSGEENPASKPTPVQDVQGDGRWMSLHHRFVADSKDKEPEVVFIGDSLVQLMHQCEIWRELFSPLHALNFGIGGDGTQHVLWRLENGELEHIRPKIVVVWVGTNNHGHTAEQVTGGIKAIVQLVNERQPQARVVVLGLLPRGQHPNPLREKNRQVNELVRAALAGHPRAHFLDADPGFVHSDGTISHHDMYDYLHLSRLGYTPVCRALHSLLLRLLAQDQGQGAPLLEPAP
pPAFAH inh: pPAFAH (human) enzyme inhibition; AID 463082; inhibition, % at 3.39 µM; Q13093; hit rate 1.5% among 330,000; recombinant pPAFAH, FP-rhodamine probe fluorescence polarization;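 active = inhibition above the mean inhibition across the screen plus 3 SD, cut at about 25% in these data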;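 note: inhibitors block binding of the rhodamine activity-based probe so polarization drops; 0% = enzyme with DMSO and 100% = wells lacking pPAFAH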
PAFAH1B3 confirm: confirmation of human PAFAH1B3 inhibitors; inhibition, % at 3.39 µM; hit rate 30% among 390; shares compounds with PAFAH1B3 inh; recombinant PAFAH1B3, FP-Rh activity-based probe, fluorescence polarization;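 active = average inhibition over triplicate runs above the hit cutoff set in the earlier primary screen, cut at about 25% in these data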;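 note: 0% = enzyme with DMSO and 100% = wells lacking PAFAH1B3 protein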
BSA probe FL: counter-screen for TCR-CD3 interaction inhibitors: BSA probe; shares compounds with TCR CD3 inh; TAMRA-labeled BSA probe fluorescence counterscreen; inhibition, % at 9.4 µM; hit rate 10% among 1,200; AID 652035; in the data active = inhibition above about 23%;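 note: 0% = buffer low control and 100% = reference high control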
TCR-CD3 conf: confirmation of human TCR-CD3 interaction inhibitors; inhibition, % at 9.4 µM; TAMRA-labeled TCR probe fluorescence binding assay; shares compounds with TCR CD3 inh; hit rate 48% among 1,200; AID 652036
* = called active by the depositor; x = not tested or not shown. This is a sample that favours compounds with a hit; in the whole collection about 2.7% have one here. Cut-off read from the data, not from the text of the source, unless noted: active = inhibition above about 19%; inactive = the rest.

SMILES	PAFAH2 FP inh	TCR CD3 inh	PAFAH1B2 FP inh	PAFAH1B3 inh	pPAFAH inh	BSA probe FL	TCR-CD3 conf	others
O=c1c(-c2ccc(O)cc2)coc2cc(OC3OC(CO)C(O)C(O)C3O)cc(O)c12 (stereo unspecified)	-6.1	0.2	7.9	2.4	-4.9	x	x
Oc1ccccc1/C=N/n1c(COc2ccccc2)n[nH]c1=S	3.0	-3.6	10.0	43.2*	-0.2	x	x	PAFAH1B3 confirm=5.2
O=C(CCc1ccc(S(=O)(=O)N2CCOCC2)cc1)N/N=C/c1ccc(O)c(O)c1O	5.2	28.4*	2.5	12.7	27.8*	-1.6	25.3*
CC(C)CN(C(=O)c1ccc(-n2cncn2)c([N+](=O)[O-])c1)C1CCS(=O)(=O)C1 (stereo unspecified)	-1.6	-0.1	4.3	6.1	1.6	x	x
CC(=O)Nc1cc(-c2ccccc2N(C)C)cn2c(-c3ccc(S(C)(=O)=O)cc3)cnc12	x	30.9*	x	x	x	6.1	14.5
COc1cccc(CNC(=O)[C@H]2CCCN2C(=O)[C@H]2CCCN2C(=O)c2ccc(F)cc2F)c1	x	3.7	x	x	x	x	x
COc1cccc2c1C(=O)c1c(O)c3c(c(O)c1C2=O)CC(O)(C(C)=O)CC3OC1CC(O)C(O)C(C)O1 (stereo unspecified)	68.2*	133.6*	65.3*	52.0*	x	179.7*	141.8*
CC(=O)Oc1cc(C)c(Cl)c2c(OC(C)=O)cc(C(C)=O)c(O)c12	x	10.9	x	x	x	x	x
CNc1ccc(Br)cc(C(=O)/C=C/c2ccc(OC)cc2OC)c1=O	13.1	19.5*	2.0	17.5	24.7*	-5.0	7.6
c1ccc(Cc2cnc(N3CCN(Cc4csc5ccccc45)CC3)nc2)cc1	x	-1.7	x	x	x	x	x
CCc1ccc(NC(=O)NNC(=O)c2ccc3ccccc3c2O)cc1	-6.0	22.2*	12.3	36.3*	x	5.9	28.9*	PAFAH1B3 confirm=74.0*
O=S(=O)(Nc1ccc(N=Nc2ccc(O)c3ccccc23)cc1)c1ccccc1	11.6	1.8	18.2	36.0*	24.5	x	x	PAFAH1B3 confirm=16.8
Cc1ccc(C2C(C#N)=C(N)SC(N)=C2C#N)cc1	-66.8	-36.1	-15.2	-29.7	x	x	x
O=C(Cc1nnc(NC(=O)c2ccccc2)s1)N/N=C/c1ccco1	-7.2	19.4*	1.5	-4.6	2.1	-6.1	3.7
CC1OC(CC(=O)O)CC2=C1C(=O)c1c(O)cccc1C2=O (stereo unspecified)	14.2	-4.8	12.9	53.0*	x	x	x	PAFAH1B3 confirm=22.3
O=C(O)c1cccc(S(=O)(=O)NCc2cccs2)c1	-1.9	2.3	6.5	3.8	6.3	x	x
COc1ccc2[nH]c(=O)cc(C(=O)O)c2c1	5.5	4.5	3.3	13.5	8.2	x	x
O=C(CSc1nnc(-c2ccccc2)n1Cc1ccccc1)N1CCOCC1	-1.6	2.5	2.3	1.9	-2.2	x	x
CCOC(=O)c1sc(NC(=O)Nc2ccccc2)cc1C	-18.9	2.5	13.4	26.6*	2.3	x	x	PAFAH1B3 confirm=18.0
Nc1[nH]c(C(=O)c2ccc(Br)cc2)c(-c2ccc(Cl)cc2Cl)c1C(=O)NCCc1c[nH]c2ccccc12	x	-10.8	x	x	x	x	x
CN(Cc1ccccc1F)C(=O)CN1C(=O)NC2(CCc3ccccc32)C1=O (stereo unspecified)	-1.3	-10.2	0.9	-4.4	x	x	x
COC(=O)c1cc2c(c3c4cc(OC)ccc4n(S(=O)(=O)c4ccccc4)c13)C(=O)N(Cc1ccc(C(F)(F)F)cc1)C2	x	2.9	x	x	x	x	x
CCC(=O)NC(c1ccco1)c1cc(Br)c2cccnc2c1O (stereo unspecified)	x	-2.3	x	x	x	x	x
CS(=O)(=O)c1ccc(C(=O)Nc2nc(-c3ccco3)c(-c3ccco3)s2)cc1	9.0	33.5*	11.1	7.9	x	-5.9	3.5
CCC(C)NC(=O)c1ccc(N2CC3CC(C2)c2cccc(=O)n2C3)c(NC(=O)c2c(F)cccc2F)c1 (stereo unspecified)	x	-2.1	x	x	x	x	x
SMILES	PAFAH2 FP inh	TCR CD3 inh	PAFAH1B2 FP inh	PAFAH1B3 inh	pPAFAH inh	BSA probe FL	TCR-CD3 conf	others
CCc1cc2c(nc1CC)CCCN2S(=O)(=O)c1ccc(OC)cc1	x	3.1	x	x	x	x	x
C/C(=C\C(=O)c1ccc(Br)cc1)NNC(=O)c1ccc(O)cc1	6.5	34.6*	1.7	13.2	1.8	-12.0	26.8*
O=S(=O)(Nc1nc2ccccc2nc1NCCO)c1cccc(Cl)c1	4.2	9.1	9.4	26.4*	10.5	x	x	PAFAH1B3 confirm=9.9
O=c1c(O[C@@H]2O[C@H](CO)C(O)C2O)c(-c2ccc(O)c(O)c2)oc2cc(O)cc(O)c12 (stereo partly specified)	-15.8	x	11.4	25.5*	-1.5	x	x	PAFAH1B3 confirm=25.2
COc1ncnc2c1NC1=C(S2)C(=NCCC(=O)O)CC(C)(C)C1	8.1	28.7*	15.7	9.5	6.9	52.7*	41.1*
Cc1cc(O)cc(=O)n1-c1cc(C(F)(F)F)cc(C(F)(F)F)c1	x	-2.6	x	x	x	x	x
Cc1ccc(-n2nc(C(=O)c3ccccc3)n3c(=O)c(Cc4ccccc4)nnc23)cc1	5.3	4.6	-1.1	-2.4	20.7	x	x
CCN(C(=O)COC(=O)Cn1c(=O)oc2ccccc21)c1c(N)n(Cc2ccccc2)c(=O)[nH]c1=O	5.5	3.8	-0.6	13.3	x	x	x
O=C(COC(=O)c1ccc([N+](=O)[O-])s1)c1ccc[nH]1	14.5	1.0	7.0	32.8*	16.6	x	x	PAFAH1B3 confirm=26.2*
NC1=C(Br)C(=O)c2ncccc2C1=O	24.8	-1.5	15.9	58.5*	x	x	x	PAFAH1B3 confirm=40.9*
CC(C)Cc1nnc(NC(=O)C23CC4CC(CC(C4)C2)C3)s1	5.2	-5.6	20.2	0.3	-1.2	x	x
O=C(N/N=C/c1cn(-c2ccccc2)nc1-c1cc2ccccc2o1)c1c[nH]c2ccccc12	-35.1	24.9*	-9.7	-33.4	3.1	11.1	15.8
COc1ccc(OCC(=O)Nc2ccc(N3CCN(C(=O)c4ccccc4)CC3)c(Cl)c2)cc1	-0.6	-2.6	2.1	2.6	2.0	x	x
COCCNC(C(=O)Nc1cc(Cl)cc(Cl)c1)c1ccccc1 (stereo unspecified)	-2.9	2.4	4.6	6.0	2.9	x	x
Cc1ccc2c(=O)cc(C(F)F)oc2c1	1.3	23.3*	-4.4	-0.3	0.7	-3.6	-1.2
COc1ccc(/C=C2\SC(=S)N(c3cccnc3)C2=O)cc1	0.4	3.7	-0.9	8.3	5.0	x	x
N#CCC(=O)Nc1ccc(C(=O)OCC(=O)Nc2cccc(C(F)(F)F)c2)cc1	20.2	34.8*	-14.2	-25.4	-9.5	-4.8	2.5
Cc1[nH][nH]c(=O)c1C(c1ccc(-c2cccc(Cl)c2)o1)c1c(C)[nH][nH]c1=O	17.8	x	12.6	46.2*	7.4	x	x	PAFAH1B3 confirm=19.2
